Luciferase inh: Firefly luciferase inhibition profiling of diverse chemical library using quantitative high-throughput screening; Luciferin 4-monooxygenase (Photinus pyralis), P08659; AID 1347043, 2019; Potency, µM (series often up to 115 µM), actives largely listed as inhibitors; actives 2.5% (n = 76,000); purified P. pyralis luciferase, luminescence, biochemical; note: nearly all actives have a fitted effect of over 65% in size
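FLuc 10nM, D-luciferin 10uM, ATP 10uM, Mg acetate 10mM, Tris acetate pH 7.5, Tween/BSA; cpd qHTS; enzyme added last; CCD luminescence.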
3T3 cytotox: Cytotoxic Profiling in NIH 3T3 Cell Line of Diverse Libraries Using Quantitative High-Throughput Screening; NIH 3T3 viability, CellTiter-Glo ATP luminescence, 48-72 h; actives 4.3% (n = 94,000); AID 1345082, 2018; Potency, µM (highest dose often 96.7 µM), for the others: top-dose activity change, negative = cytotoxicity, usual class: inhibitors; note: nearly all actives have a fitted effect of over 55% in size
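Cytotoxicity is measured as loss of cellular ATP: NIH 3T3 cells (400/well) are exposed to compound for 48 or 72 hr at 37 °C, then CellTiter-Glo luminescence is imaged after 10 min at room temperature.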
HEK293 tox: Cytotoxic Profiling in HEK 293 Cell Line of Diverse Libraries Using Quantitative High-Throughput Screening | HEK 293 viability, ATP luminescence (CellTiter-Glo), 48-72 h | Potency, µM (series often up to 115 µM), for inactives: at the highest dose activity change, negative = cytotoxicity, most hits filed as inhibitors | actives 6.6% (n = 94,000) | AID 1345083, 2018; note: nearly all actives have a fitted effect of over 60% in size
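Cells seeded first (HEK 293, 250 cells/well), then compound added by pintool. Incubation ran 48 or 72 hr at 37 degree Celsius. CellTiter-Glo was added and luminescence imaged after 10 min at room temperature.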
GPT2 inhibitor: Primary qHTS assay for inhibitors of Glutamate pyruvate transaminase 2 (GPT2) | Recombinant GPT2, coupled pyruvate oxidase/HRP Amplex Red fluorescence | Potency, µM (series often up to 57.7 µM), without a hit: top-dose activity change, negative = inhibition, hits mostly inhibitors | actives 0.25% (n = 100,000); note: nearly all actives have a fitted effect of over 60% in size
Target sequence (Q8TD30 whole entry, looked up): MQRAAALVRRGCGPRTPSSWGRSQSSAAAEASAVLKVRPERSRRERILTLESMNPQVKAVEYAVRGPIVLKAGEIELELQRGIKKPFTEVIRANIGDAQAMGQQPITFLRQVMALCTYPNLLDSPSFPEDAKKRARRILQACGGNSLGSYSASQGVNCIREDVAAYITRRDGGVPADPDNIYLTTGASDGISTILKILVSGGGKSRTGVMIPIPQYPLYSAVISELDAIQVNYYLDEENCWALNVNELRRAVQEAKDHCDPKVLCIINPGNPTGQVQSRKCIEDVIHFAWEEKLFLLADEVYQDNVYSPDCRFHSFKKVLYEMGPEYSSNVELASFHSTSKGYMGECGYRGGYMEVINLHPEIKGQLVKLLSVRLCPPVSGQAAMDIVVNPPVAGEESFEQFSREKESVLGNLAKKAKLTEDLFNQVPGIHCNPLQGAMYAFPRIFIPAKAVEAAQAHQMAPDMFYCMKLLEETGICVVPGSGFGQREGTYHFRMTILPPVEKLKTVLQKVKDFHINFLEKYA
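Fluorescence read-out: pyruvate from GPT2 turnover coupled to pyruvate oxidase, HRP and Amplex Red (0.2mM ThPP, 0.2U/mL PO and HRP, 50uM Amplex final). Substrates 250uM a-KG, 2mM L-alanine; enzyme 10ng/uL; 30 min RT.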
hNpr1 antagonist: Natriuretic polypeptide receptor (hNpr1) antagonism - Primary qHTS; actives 1.6% (n = 76,000); Potency, µM (series often up to 46.3 µM), for inactives: top-dose activity change, negative = inhibition, usual class: inhibitors; AID 1347048, 2019; HEK293 hNpr1 GloSensor cGMP, ANP-stimulated luminescence; calls by dose curve; note: nearly all actives have a fitted effect of over 60% in size
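Compound pre-incubated 30 min at room temperature on GloSensor-loaded HEK293 cells stably carrying hNpr1 and the pGS-40F cGMP biosensor. Stimulation uses hNppA at 0.1 nM final; luminescence is taken at baseline and 20 min post-agonist.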
The depositor's hits bear a star; i = inactive; ? = inconclusive; . = no result shown; [ ] = remark or other dose. An excerpt weighted towards active compounds, which were near 10% of everything screened. Unless noted, calls come from the whole dose curve; as a rule, active = well fitted curve in the direction sought with a large enough effect; inconclusive = small, poorly fitted or top-dose-only effect, or another doubt; inactive = no such curve, though single readings can be large; an effect the other way counts as inactive or inconclusive. % is set by controls: 0 for no effect and ±100 for the full control effect; potency is the fitted concentration of half-maximal effect.

SMILES | Luciferase inh | 3T3 cytotox | HEK293 tox | GPT2 inhibitor | hNpr1 antagonist
Cc1noc2c(NCCc3ccccn3)cc(-c3ccccn3)nc12 | i | ? | 56µM* | -9%[88.5 µM] | 1%[70.6 µM]
O=C(NC1CCCC1)C1CCCN1Cc1ccc(-c2cncnc2)cc1 (centres undefined) | . | ? | ? | -3%[88.5 µM] | .
Cc1ccc(C(=O)N2CCC3(CC2)NC(=O)N(c2cccc(Cl)c2)N3)c(C)c1 | i | ? | ? | ? | 0%
CCCc1nn(-c2ccccc2)c(=O)n1CC(=O)N(C)Cc1cnn(C)c1C | i | -20% | -6% | -2% | 0%
COc1ccc(OC)c(-c2cnc3[nH]cc(CC(N)=O)c3c2)c1 | i | ? | -26%[172 µM] | -8%[88.5 µM] | ?
Cc1ccc(CN(C(=O)c2ccco2)c2ccc(CC(=O)N(C)Cc3ccccc3)cc2)cc1 | i | ? | 32µM* | -3% | -20%
CNC(=O)CCn1ncc2cc(OC3CCc4cccc(-c5cccc(CO)c5)c43)ccc21 (centres undefined) | ? | ? | 79µM* | -29%[88.5 µM] | -1%[70.6 µM]
CCCNC(=O)N(C1CCOCC1)C1CCN(C(=O)c2cccc(OC)c2)CC1 | . | i | 0% | -1% | .
COc1ccc(-c2noc([C@@H]3Cc4nc[nH]c4CN3Cc3ccc(C)cc3)n2)cc1 | 63µM* | ? | 89µM* | 3%[88.5 µM] | -25%[70.6 µM]
CC(C)CN1CCCC(c2nc3ccc(F)cc3c(=O)[nH]2)C1 (centres undefined) | i | 32µM* | 25µM* | 4%[88.5 µM] | 12%[70.6 µM]
O=C(NCCc1ccccc1)C1CCCN(c2nccc(Nc3ccccc3F)n2)C1 (centres undefined) | . | 22µM* | ? | i | .
O=C(CCc1ccnc(N2CCOCC2)c1)Nc1ccc2c(c1)OCO2 | 35µM* | -28% | -24% | i | -12%
COc1ccc(C(=O)NC(C(=O)NCC(C)C)C2CCN(C(=O)C3CC3)CC2)cc1 (centres undefined) | i | 1% | i | 4% | 3%
CN1c2cc(C(=O)N3CCN(c4cccc(Cl)c4)CC3)ccc2C(=O)N2CCCC21 (centres undefined) | i | -15% | 79µM* | 1% | -5%
N#Cc1cccc(CN2CCc3ncc(C(=O)NCc4ccccc4)n3CC2)c1 | i | ? | ? | -9%[88.5 µM] | -19%[70.6 µM]
CCCS(=O)(=O)N1CCc2n[nH]c(=O)n2CC1 | i | 2% | 1% | i | -3%
CCn1cc(-c2ccc(OC)cc2)cc1C(=O)NCC(=O)OC | i | -13% | -15% | ? | -8%
COCc1ccccc1-c1nccc2c(=O)cc(-c3cnn(C)c3)oc12 | i | ? | -10%[172 µM] | -15%[88.5 µM] | 1%[70.6 µM]
Clc1ccc(-c2cnc([C@@H]3COCCN3Cc3ccccc3)[nH]2)s1 | i | 79µM* | 100µM* | -11%[88.5 µM] | ?
Cc1cccc(-c2nocc2CCC(=O)NC2CCN(Cc3ccccc3)CC2)c1 | 32µM* | ? | ? | 2% | -19%
COc1cccc(-c2cccc(CN3CCCC3C(=O)NCc3ccc(F)cc3F)c2)c1 (centres undefined) | . | ? | ? | 1% | .
Cc1ccc(C2NC(=O)N(CC(=O)Nc3ccc(F)c(F)c3)C3=C2C(=O)OC3)cc1 (centres undefined) | i | ? | 20µM* | i | -13%
CCOc1ccccc1NC(=O)Nc1cccc(-c2ccc(N3CCCC3)nn2)c1 | 6.3µM* | -25% | -22% | -15% | -24%
Fc1ccccc1CN1CCNc2cnc(Oc3ccccc3)cc2C1 | i | ? | 79µM* | -15%[88.5 µM] | -4%[70.6 µM]
CCOCC(=O)N1CCCN(S(C)(=O)=O)c2ccccc21 | i | 4% | i | -9% | 4%
SMILES | Luciferase inh | 3T3 cytotox | HEK293 tox | GPT2 inhibitor | hNpr1 antagonist
CCCCCNC(=O)C1CCCN1Cc1cccc(-c2ccc(C)c(Cl)c2)c1 (centres undefined) | . | ? | 45µM* | . | .
CN(C)Cc1cc(C[C@@H]2C[C@H](NCc3ccc(F)cc3)C2(C)C)no1 | i | ? | ? | 4%[88.5 µM] | 6%[70.6 µM]
O=C(c1cccc2[nH]ccc12)N1CC(Oc2cccc(-c3nc(-c4ccccc4)no3)c2)C1 | ? | ? | 35µM* | i | 1%
COCCN1C(=O)CS(=O)(=O)C12CCN(C(=O)c1cc(F)ccc1F)CC2 | i | -11% | 2% | -28% | 6%
c1ccc(-c2csc(CCNc3nccc(-c4ccccn4)n3)n2)cc1 | ? | ? | ? | i | ?
C[C@H]1COC2=C1C(=O)C(=O)c1c2ccc2c1CCCC2(C)C | . | . | . | 17µM* | .
CC(C)CC(=O)N1C[C@@H]2CCCN3CCC[C@@H]([C@H]23)[C@H]1CCCC(=O)N1CCOCC1 | . | -36% | -29% | i | .
CC(=O)c1cccc(NC(=O)O[C@@H]2CO[C@H]3[C@@H]2OC[C@@H]3NC(=O)Nc2ccccc2)c1 | i | -4%[174 µM] | ? | -1%[88.5 µM] | -15%[70.6 µM]
O[C@H]1CN[C@H](c2nc(-c3ccccn3)no2)C1 | i | -7%[230 µM] | -4%[230 µM] | -25%[88.5 µM] | 0%[70.6 µM]
CC(C)(C)CN1CCOC[C@H]1c1ncc(-c2ccc(Cl)s2)[nH]1 | i | ? | 79µM* | -28%[88.5 µM] | -15%[70.6 µM]
Oc1cc(-c2csc3ccccc23)cc2c1OCCNC2 | i | ? | 20µM* | i | -16%
COc1ccc(-c2cn3cc(C(=O)NCC4CC4)nc3s2)cc1 | . | 50µM* | 63µM* | i | .
O=C(Cc1ccc(N(Cc2cccc(F)c2)C(=O)c2ccco2)cc1)Nc1ccccc1 | i | 35µM* | 45µM* | i | 0%
CN(C)C(=O)N1CCCC(C(=O)N2CCC(c3nc4ncccc4[nH]3)CC2)C1 (centres undefined) | . | -21% | ? | -3% | .

Screening data as filed in PubChem BioAssay.
